Measured values taken from article PMC7862700, “An all-to-all approach to the identification of sequence-specific readers for epigenetic DNA modifications on cytosine”.

Columns and labels:
Test in all cases: DAPPL (digital affinity profiling via proximity ligation, sequencing); 10 mM Tris-HCl pH 7.5, 50 mM NaCl, 1 mM DTT, 4% glycerol, room temperature, 30 min; GST-TFs on glutathione beads, 16-mer random dsDNA library, 0.1% formaldehyde crosslink after washing; high values mean tight binding
Details in all cases: protein: recombinant; tags: N-terminal GST; dsDNA, one strand shown
FLI1 = molecular target: T1, FLI1 (Homo sapiens, UniProt Q01543 1-452)
T1 sequence: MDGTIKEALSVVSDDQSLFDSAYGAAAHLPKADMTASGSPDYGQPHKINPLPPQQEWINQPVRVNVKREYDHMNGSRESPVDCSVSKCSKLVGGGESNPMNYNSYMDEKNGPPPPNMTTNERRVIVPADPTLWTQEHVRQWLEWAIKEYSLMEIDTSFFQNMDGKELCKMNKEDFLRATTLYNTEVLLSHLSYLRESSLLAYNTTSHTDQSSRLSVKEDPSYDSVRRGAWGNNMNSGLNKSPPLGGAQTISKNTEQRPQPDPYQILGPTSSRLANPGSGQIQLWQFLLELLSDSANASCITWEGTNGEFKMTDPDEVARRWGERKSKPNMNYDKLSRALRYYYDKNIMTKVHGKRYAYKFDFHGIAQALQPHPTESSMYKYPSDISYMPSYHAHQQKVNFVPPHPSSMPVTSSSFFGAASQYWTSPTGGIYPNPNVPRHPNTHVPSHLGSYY
Summary of the method: (§1)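 Binding signal is defined as a hexamer's read frequency for one factor over its frequency for the tag-only sample. To obtain reads, GST-fused human transcription factors were expressed in yeast, captured on glutathione beads, barcoded with DNA and pooled with that sample. Pools met 200 nmole of a 16-mer random double-stranded DNA library in Tris/NaCl/DTT/glycerol buffer for 30 min at room temperature before washing, 0.1% formaldehyde crosslinking, proximity ligation (BsaI/T4 ligase, 1 h, 37 °C), PCR and Illumina NextSeq500 sequencing.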

ELK1 = molecular target: T2, ELK1 (Homo sapiens, UniProt P19419 1-428)
T2 sequence: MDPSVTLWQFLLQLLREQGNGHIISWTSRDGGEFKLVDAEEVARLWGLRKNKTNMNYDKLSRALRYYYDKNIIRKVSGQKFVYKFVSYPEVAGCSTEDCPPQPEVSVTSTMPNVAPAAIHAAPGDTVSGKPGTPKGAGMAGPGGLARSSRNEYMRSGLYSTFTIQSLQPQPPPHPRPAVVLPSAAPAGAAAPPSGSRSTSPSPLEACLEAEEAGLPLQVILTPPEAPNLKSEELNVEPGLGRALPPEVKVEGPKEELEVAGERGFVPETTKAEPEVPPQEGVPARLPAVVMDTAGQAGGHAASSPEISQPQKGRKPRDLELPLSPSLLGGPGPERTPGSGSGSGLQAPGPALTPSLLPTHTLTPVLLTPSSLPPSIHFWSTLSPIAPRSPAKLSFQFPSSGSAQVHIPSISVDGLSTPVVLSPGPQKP
Summary of the method: as §1

GABPA = molecular target: T3, GABPA (Homo sapiens, UniProt Q06546 1-454)
T3 sequence: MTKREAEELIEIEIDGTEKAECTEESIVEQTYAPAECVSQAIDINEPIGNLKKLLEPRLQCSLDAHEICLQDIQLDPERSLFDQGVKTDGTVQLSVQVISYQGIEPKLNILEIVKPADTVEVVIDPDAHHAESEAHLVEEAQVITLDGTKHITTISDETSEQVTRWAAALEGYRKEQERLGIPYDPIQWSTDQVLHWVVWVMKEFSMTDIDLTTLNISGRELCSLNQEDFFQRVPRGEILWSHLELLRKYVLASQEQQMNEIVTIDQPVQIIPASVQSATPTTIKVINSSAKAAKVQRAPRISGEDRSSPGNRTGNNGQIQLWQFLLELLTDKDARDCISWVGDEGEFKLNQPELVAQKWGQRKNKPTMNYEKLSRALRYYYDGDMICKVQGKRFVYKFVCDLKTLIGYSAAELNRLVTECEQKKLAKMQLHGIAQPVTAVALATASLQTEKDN
Summary of the method: as §1

ERG = molecular target: T4, ERG (Homo sapiens, UniProt P11308 1-479)
T4 sequence: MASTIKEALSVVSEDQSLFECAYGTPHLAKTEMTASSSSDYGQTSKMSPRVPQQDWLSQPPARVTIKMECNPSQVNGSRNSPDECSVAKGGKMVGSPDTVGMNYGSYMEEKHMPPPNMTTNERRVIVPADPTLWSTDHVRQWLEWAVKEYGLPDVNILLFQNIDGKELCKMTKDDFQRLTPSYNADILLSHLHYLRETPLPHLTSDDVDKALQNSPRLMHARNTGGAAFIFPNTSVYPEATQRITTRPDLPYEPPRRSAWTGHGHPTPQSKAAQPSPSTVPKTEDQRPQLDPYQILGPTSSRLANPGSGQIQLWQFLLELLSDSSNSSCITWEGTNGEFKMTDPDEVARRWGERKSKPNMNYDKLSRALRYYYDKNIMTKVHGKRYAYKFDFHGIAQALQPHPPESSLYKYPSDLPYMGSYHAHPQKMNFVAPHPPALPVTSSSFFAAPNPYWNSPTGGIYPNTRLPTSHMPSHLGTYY
Summary of the method: as §1

ELF1 = ELF1 (Homo sapiens, UniProt P32519 1-619)
Summary of the method: as §1

EHF = molecular target: T5, EHF (Homo sapiens, UniProt Q9NZC4 1-300)
T5 sequence: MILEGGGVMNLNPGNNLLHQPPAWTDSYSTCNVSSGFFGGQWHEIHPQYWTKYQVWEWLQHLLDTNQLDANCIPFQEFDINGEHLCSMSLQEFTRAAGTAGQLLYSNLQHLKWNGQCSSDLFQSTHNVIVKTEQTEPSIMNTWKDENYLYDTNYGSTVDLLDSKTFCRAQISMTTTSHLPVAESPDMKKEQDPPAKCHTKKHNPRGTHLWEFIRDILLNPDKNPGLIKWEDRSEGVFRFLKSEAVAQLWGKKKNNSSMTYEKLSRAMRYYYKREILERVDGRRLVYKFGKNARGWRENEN
Summary of the method: as §1

SPI1 = SPI1 (Homo sapiens, UniProt P17947 1-270)
Summary of the method: as §1

SPIB = SPIB (Homo sapiens, UniProt Q01892 1-262)
Summary of the method: as §1

ELK3 = molecular target: T6, ELK3 (Homo sapiens, UniProt P41970 1-407)
T6 sequence: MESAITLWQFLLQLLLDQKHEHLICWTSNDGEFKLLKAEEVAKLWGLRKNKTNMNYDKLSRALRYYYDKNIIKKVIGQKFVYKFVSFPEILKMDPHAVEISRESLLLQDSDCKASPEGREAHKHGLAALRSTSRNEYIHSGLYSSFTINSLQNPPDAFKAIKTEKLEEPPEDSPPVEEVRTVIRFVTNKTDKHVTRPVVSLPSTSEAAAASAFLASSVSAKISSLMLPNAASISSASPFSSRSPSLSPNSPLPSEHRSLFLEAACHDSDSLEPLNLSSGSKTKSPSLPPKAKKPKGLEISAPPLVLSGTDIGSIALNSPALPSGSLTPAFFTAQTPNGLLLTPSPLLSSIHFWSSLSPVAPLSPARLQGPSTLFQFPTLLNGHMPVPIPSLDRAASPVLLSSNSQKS
Summary of the method: as §1

FEV = molecular target: T7, FEV (Homo sapiens, UniProt Q99581 1-238)
T7 sequence: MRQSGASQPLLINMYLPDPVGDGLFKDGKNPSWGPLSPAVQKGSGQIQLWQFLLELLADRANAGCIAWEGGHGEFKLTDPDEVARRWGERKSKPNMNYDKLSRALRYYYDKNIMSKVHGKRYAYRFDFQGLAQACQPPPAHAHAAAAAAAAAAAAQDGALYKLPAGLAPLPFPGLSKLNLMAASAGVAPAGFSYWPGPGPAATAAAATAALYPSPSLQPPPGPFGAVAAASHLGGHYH
Summary of the method: as §1

ETV5 = ETV5 (Homo sapiens, UniProt P41161 1-510)
Summary of the method: as §1

SPIC = molecular target: T8, SPIC (Homo sapiens, UniProt Q8N5J4 1-248)
T8 sequence: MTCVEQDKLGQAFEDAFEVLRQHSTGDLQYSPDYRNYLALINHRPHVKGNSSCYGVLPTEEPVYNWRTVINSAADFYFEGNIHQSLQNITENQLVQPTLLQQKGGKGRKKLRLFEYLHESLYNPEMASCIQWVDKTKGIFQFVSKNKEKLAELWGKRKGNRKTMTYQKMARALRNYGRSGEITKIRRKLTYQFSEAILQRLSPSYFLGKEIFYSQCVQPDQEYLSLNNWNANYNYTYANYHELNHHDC
Summary of the method: as §1

ELF4 = ELF4 (Homo sapiens, UniProt Q99607 1-663)
Summary of the method: as §1

ETV1 = ETV1 (Homo sapiens, UniProt P50549 1-477)
Summary of the method: as §1

ERF = molecular target: T9, ERF (Homo sapiens, UniProt P50548 1-548)
T9 sequence: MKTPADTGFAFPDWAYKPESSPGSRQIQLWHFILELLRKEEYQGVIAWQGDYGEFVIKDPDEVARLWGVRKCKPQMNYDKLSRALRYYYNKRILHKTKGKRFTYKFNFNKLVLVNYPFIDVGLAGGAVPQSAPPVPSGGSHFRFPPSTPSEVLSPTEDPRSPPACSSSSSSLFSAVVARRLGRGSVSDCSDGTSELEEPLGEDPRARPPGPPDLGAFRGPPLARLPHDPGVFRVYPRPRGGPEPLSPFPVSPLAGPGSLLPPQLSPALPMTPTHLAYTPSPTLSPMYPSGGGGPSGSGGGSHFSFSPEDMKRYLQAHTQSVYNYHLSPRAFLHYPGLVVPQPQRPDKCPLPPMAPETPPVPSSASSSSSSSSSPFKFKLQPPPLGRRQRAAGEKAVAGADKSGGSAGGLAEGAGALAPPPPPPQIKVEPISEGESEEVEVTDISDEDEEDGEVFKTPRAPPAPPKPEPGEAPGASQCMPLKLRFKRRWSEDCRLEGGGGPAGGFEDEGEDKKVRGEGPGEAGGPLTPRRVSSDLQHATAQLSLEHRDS
Summary of the method: as §1

ETV3L = molecular target: T10, ETV3L (Homo sapiens, UniProt Q6ZN32 1-361)
T10 sequence: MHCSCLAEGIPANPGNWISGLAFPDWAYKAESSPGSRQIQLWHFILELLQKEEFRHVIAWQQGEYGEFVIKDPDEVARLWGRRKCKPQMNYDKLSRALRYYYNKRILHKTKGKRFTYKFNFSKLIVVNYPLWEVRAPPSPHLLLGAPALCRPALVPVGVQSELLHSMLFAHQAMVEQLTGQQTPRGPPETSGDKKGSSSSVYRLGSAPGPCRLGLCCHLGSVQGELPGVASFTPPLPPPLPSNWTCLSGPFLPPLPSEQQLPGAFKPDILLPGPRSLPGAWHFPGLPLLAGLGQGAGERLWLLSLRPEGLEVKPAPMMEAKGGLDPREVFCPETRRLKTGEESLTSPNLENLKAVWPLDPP
Summary of the method: as §1

ETS2 = molecular target: T11, ETS2 (Homo sapiens, UniProt P15036 1-469)
T11 sequence: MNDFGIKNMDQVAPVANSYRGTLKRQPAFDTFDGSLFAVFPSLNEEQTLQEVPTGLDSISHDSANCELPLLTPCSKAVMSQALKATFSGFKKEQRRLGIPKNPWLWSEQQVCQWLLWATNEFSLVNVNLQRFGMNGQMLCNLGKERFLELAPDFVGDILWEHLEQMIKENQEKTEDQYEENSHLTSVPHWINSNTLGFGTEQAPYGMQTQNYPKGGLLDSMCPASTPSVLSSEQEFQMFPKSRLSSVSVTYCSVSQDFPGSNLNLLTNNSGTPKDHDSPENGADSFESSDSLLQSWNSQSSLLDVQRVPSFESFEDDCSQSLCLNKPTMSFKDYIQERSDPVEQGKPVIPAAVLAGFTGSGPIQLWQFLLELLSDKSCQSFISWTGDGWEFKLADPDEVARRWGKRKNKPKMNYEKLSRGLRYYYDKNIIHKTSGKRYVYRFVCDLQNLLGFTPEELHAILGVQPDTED
Summary of the method: as §1

SPDEF = molecular target: T12, SPDEF (Homo sapiens, UniProt O95238 1-335)
T12 sequence: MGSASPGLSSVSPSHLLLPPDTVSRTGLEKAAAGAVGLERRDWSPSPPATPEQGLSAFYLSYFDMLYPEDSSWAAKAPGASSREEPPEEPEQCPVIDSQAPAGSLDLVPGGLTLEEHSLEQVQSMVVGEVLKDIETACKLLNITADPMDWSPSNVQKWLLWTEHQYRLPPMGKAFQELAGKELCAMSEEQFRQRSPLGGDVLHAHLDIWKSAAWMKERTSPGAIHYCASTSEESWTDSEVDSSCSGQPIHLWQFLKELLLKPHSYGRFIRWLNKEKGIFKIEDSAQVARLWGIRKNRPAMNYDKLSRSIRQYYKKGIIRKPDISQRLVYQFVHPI
Summary of the method: as §1

ETV3 = molecular target: T13, ETV3 (Homo sapiens, UniProt P41162-2 1-143)
T13 sequence: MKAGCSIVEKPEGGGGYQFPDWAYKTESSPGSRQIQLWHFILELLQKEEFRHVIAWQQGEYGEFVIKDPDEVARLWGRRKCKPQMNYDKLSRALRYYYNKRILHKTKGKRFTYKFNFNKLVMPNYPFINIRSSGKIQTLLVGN
Summary of the method: as §1

ETV6 = ETV6 (Homo sapiens, UniProt P41212 1-452)
Summary of the method: as §1

SPIB, sequence (Q01892 whole entry): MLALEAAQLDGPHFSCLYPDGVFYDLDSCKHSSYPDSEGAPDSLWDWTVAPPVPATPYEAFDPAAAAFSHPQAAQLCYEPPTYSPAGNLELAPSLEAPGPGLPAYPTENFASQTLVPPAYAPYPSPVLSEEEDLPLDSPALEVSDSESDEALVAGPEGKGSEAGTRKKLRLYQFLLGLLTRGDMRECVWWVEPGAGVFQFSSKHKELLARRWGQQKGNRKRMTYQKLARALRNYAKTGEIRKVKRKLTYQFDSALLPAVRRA
ELF4, sequence (Q99607 whole entry): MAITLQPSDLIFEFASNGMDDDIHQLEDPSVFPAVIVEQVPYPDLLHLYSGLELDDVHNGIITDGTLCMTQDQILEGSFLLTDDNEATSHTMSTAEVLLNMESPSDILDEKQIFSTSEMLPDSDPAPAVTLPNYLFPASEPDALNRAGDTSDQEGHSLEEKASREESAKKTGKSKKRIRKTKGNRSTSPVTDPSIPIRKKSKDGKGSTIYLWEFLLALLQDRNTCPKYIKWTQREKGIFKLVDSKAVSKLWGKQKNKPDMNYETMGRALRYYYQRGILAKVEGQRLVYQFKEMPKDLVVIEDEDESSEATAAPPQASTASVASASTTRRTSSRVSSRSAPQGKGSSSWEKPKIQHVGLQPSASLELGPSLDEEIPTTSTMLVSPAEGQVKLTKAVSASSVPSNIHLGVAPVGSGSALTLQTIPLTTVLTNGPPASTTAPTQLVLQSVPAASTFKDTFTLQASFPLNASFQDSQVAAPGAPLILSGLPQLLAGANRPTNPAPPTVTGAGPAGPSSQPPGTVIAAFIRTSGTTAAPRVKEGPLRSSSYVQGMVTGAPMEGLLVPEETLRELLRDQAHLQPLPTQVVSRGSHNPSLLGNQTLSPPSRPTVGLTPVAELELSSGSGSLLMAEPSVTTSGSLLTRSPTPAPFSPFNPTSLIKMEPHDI
ETV1, sequence (P50549 whole entry): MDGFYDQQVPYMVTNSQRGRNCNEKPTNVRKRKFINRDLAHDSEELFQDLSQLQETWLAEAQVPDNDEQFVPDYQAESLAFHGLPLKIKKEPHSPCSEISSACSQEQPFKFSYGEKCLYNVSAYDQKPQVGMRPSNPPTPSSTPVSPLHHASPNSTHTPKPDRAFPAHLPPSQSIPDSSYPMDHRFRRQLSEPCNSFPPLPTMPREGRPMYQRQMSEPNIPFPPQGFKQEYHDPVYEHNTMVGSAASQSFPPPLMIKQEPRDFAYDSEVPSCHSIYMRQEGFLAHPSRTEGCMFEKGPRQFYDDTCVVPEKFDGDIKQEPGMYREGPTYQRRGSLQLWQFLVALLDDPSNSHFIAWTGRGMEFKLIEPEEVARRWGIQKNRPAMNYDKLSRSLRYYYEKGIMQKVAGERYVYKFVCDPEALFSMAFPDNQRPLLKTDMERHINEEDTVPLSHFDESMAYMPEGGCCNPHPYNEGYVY
ELF1, sequence (P32519 whole entry): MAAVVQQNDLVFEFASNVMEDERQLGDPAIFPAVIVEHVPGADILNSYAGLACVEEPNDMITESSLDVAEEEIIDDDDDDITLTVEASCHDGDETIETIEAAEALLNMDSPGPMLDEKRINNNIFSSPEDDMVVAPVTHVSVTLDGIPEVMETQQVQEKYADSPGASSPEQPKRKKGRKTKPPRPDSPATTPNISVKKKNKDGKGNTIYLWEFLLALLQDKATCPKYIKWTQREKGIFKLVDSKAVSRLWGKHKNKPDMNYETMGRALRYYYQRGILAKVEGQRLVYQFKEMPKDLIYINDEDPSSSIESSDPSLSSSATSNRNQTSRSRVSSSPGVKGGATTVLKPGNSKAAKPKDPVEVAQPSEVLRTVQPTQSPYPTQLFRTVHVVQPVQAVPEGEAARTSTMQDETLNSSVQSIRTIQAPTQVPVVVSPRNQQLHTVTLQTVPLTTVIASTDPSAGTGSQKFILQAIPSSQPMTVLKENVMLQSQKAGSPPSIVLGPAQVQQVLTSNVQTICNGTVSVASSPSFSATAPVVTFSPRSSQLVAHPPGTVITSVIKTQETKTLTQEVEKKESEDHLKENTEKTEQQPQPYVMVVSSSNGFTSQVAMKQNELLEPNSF
ETV5, sequence (P41161 whole entry): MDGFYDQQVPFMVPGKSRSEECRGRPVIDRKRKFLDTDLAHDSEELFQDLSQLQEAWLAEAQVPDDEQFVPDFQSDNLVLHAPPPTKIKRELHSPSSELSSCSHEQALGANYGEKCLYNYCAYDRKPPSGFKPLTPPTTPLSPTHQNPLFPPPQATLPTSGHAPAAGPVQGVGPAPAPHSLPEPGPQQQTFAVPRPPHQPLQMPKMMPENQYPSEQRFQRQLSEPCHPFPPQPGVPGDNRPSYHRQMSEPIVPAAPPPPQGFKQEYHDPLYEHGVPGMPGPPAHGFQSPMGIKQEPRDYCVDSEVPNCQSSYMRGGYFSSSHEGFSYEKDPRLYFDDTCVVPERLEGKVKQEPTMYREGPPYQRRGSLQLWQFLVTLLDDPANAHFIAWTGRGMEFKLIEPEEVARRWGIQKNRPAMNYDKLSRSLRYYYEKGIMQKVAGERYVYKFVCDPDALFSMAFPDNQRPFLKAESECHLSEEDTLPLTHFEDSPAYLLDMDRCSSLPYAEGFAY
ETV6, sequence (P41212 whole entry): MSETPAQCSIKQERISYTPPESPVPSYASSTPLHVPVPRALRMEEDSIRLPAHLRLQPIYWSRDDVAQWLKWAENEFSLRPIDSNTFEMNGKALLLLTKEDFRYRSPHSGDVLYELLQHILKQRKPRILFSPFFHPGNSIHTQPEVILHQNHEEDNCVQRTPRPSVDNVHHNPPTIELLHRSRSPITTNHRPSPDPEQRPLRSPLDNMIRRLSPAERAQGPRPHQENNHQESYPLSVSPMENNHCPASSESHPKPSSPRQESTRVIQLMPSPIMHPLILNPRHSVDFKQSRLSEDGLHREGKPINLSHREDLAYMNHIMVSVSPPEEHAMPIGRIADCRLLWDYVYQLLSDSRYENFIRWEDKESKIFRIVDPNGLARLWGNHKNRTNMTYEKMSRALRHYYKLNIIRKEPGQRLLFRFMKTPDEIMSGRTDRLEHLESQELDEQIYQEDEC

## GAAGTC
FLI1
  binding signal: 1.15 fold enrichment (6-mer frequency, TF over GST control)
ELK1
  binding signal: 1.2 fold enrichment (6-mer frequency, TF over GST control)
GABPA
  binding signal: 1.04 fold enrichment (6-mer frequency, TF over GST control)
ERG
  binding signal: 1.33 fold enrichment (6-mer frequency, TF over GST control)
ELF1
  binding signal: 1.1 fold enrichment (6-mer frequency, TF over GST control)
EHF
  binding signal: 1.13 fold enrichment (6-mer frequency, TF over GST control)
SPI1
  binding signal: 1.51 fold enrichment (6-mer frequency, TF over GST control)
SPIB
  binding signal: 1.22 fold enrichment (6-mer frequency, TF over GST control)
ELK3
  binding signal: 1.19 fold enrichment (6-mer frequency, TF over GST control)
FEV
  binding signal: 1.22 fold enrichment (6-mer frequency, TF over GST control)
ETV5
  binding signal: 1.17 fold enrichment (6-mer frequency, TF over GST control)
SPIC
  binding signal: 1.23 fold enrichment (6-mer frequency, TF over GST control)
ELF4
  binding signal: 1.08 fold enrichment (6-mer frequency, TF over GST control)
ETV1
  binding signal: 1.22 fold enrichment (6-mer frequency, TF over GST control)
ERF
  binding signal: 1.11 fold enrichment (6-mer frequency, TF over GST control)
ETV3L
  binding signal: 1.14 fold enrichment (6-mer frequency, TF over GST control)
ETS2
  binding signal: 1.19 fold enrichment (6-mer frequency, TF over GST control)
SPDEF
  binding signal: 1.06 fold enrichment (6-mer frequency, TF over GST control)
ETV3
  binding signal: 1.21 fold enrichment (6-mer frequency, TF over GST control)
ETV6
  binding signal: 1.22 fold enrichment (6-mer frequency, TF over GST control)
